Hits are enriched below; roughly 2.4% of the tested compounds scored in any of these assays.
POLB inh = inhibitors of human DNA polymerase beta. P06746. Pol beta primer extension/strand displacement, fluorescence kinetic. Potency, µM (titrated, usually from 114 µM), for inactives: at the highest dose activity change, negative = inhibition, usual class: inhibitors. 1.3% of 340,000 active. AID 485314; further: on the % scale 0 is the no-effect control and ±100 the full control effect
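Values derive from four-parameter Hill fits of normalized kinetic data: reads at 0 and 10 min following addition of 50 nM substrate to 10 nM Pol beta preincubated 15 min with compound.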
POLI inh = inhibitors of human DNA polymerase iota; Q9UNA4; Pol iota fluorescent replication assay, 10 min; Potency, µM (doses to about 115 µM), for inactives: top-dose activity, negative = inhibition, usual class: inhibitors; 1% of 390,000 active; AID 588590
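Fluorescent replication assay read twice, at 0 min and 10 min after adding 50 nM (final) substrate. Enzyme (10 nM) and compounds were first incubated 15 min at room temperature; enzyme-free buffer wells were negative controls.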
FEN1 inhibitor = human FEN1 inhibition; 0.35% of 390,000 active; AID 588795; Potency, µM (highest dose often 114 µM), inactives show at the top dose activity change, negative = inhibition, actives largely listed as inhibitors; P39748; Recombinant FEN1 flap cleavage, fluorescence, 15 min; further: on the % scale 0 is the no-effect control and ±100 the full control effect; nearly all actives have a fitted effect of over 65% in size
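Potency values derive from four-parameter Hill fits of normalized qHTS data. The reaction used 10 nM FEN1 preincubated 15 min at room temperature with compound, then 50 nM DNA substrate, read at 0 and 15 min.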
WRN helicase inh-1 = inhibitors of human WRN helicase; 0.46% of 360,000 active; AID 651768; Potency, µM (series often up to 114 µM), for the others: at the highest dose activity change, negative = inhibition, hits mostly inhibitors; WRN helicase unwinding, fluorescent forked duplex, kinetic; Q14191; further: on the % scale 0 is the no-effect control and ±100 the full control effect; nearly all actives have a fitted effect of over 55% in size
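Screening of the MLSMR collection measured strand separation of a quenched forked DNA duplex (100 nM) by 20 nM WRN with 2 mM ATP, all final. Compounds were preincubated with enzyme 15 min at room temperature.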
Pol eta inh = inhibitors of human DNA polymerase eta; 1.2% of 390,000 active; AID 588591; recombinant Pol eta, fluorescent DNA replication assay; Potency, µM (highest dose often 114 µM), without a hit: top-dose activity change, negative = inhibition, actives largely listed as inhibitors; further: on the % scale 0 is the no-effect control and ±100 the full control effect
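Pol eta (10 nM) was preincubated with compounds for 15 min at room temperature, after which fluorescent replication substrate (50 nM final) was added to start the reaction. Fluorescence was read kinetically at 0 and 10 min.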
POLK inh = blocks human DNA polymerase kappa activity | Potency, µM (doses to about 107 µM), for the others: at the top dose activity, negative = inhibition, most hits filed as inhibitors | purified Pol kappa, fluorescent DNA synthesis assay, 10 min | 0.53% of 400,000 active; further: on the % scale 0 is the no-effect control and ±100 the full control effect
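Kinetic fluorescence readout at 0 and 10 min followed reaction start with substrate at 50 nM final. Beforehand, enzyme (10 nM Pol kappa) stood 15 min with compound at room temperature; buffer-only wells were negative controls.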
WRN helicase inh-2 = WRN helicase inhibition, cherry-pick retest; shares compounds with WRN helicase inh-1; 63% of 610 active; WRN helicase DNA unwinding, fluorescence kinetic; Potency, µM (titrated, usually from 57.1 µM), without a hit: at the top dose activity, negative = inhibition, actives largely listed as inhibitors; further: nearly all actives have a fitted effect of over 65% in size
TO displacement = DNA binding via thiazole orange displacement; shares compounds with WRN helicase inh-1; thiazole orange DNA binding displacement, fluorescence; Potency, µM (series often up to 57.1 µM), without a hit: at the top dose activity change, negative = inhibition, actives largely listed as inhibitors; 10% of 610 active; AID 720499;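 further: drop in dye fluorescence marks compound binding to DNA; on the % scale 0 is the no-effect control and ±100 the full control effect; nearly all actives have a fitted effect of over 60% in size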
BLM helicase inh = blocks human BLM helicase in WRN counterscreen; shares compounds with WRN helicase inh-1; Recombinant BLM helicase DNA unwinding, red fluorescence; Potency, µM (highest dose often 57.1 µM), for inactives: at the highest dose activity change, negative = inhibition, most hits filed as inhibitors; 60% of 610 active; AID 720503; further: nearly all actives have a fitted effect of over 60% in size
Active calls of the source: *; ? = inconclusive; . = no result given; [ ] = dose if it differs, or a comment. The call rests on the fitted dose curve; in most records, active means well fitted curve in the direction sought with a large enough effect; inconclusive means small, poorly fitted or top-dose-only effect, or another doubt; inactive means no such curve, though single readings can be large; an effect the other way counts as inactive or inconclusive. Potency means the concentration at half of the fitted maximal effect.

SMILES	POLB inh	POLI inh	FEN1 inhibitor	WRN helicase inh-1	Pol eta inh	POLK inh	WRN helicase inh-2	TO displacement	BLM helicase inh
Cc1ccc(N=Cc2cc(Cc3ccccc3Cl)cc([N+](=O)[O-])c2O)c(O)c1	15.8µM*	?	-31.7%	28.2µM*	50.1µM*	-80.5%	24.1µM*	?	21.5µM*
COc1cc(-c2cnc3c(NC=O)cc(-c4cccc(NC(C)=O)c4)cn23)cc(OC)c1OC	.	.	.	25.1µM*	.	.	9.61µM*	7.9%	15.2µM*
O=C(NCc1ccccc1)c1nc(-c2ccc(Cl)cc2)n2c1CCCCC2	-3.3%	8.6%	-2.2%	.	-25.8%	-21.9%	.	.	.
COc1ccc(/C=C2\C(=O)ON=C2c2ccccc2)cc1	-1.5%	?	-9.5%	31.6µM*	9.6%	-5.2%	-23.4%	-4.3%	-25.0%
Cc1ccnc(N2C(=O)c3ccccc3C2Nc2cccc(C)c2C)c1 (configuration not stated)	-12.8%	0.9%	-16.4%	1.8%	-17.4%	3.0%	.	.	.
COC(=O)c1c(NC(=O)CCCOc2ccc(C)cc2)sc2c1C(C(=O)OC)CC2 (configuration not stated)	-24.9%	?	79.4µM*	.	-7.6%	?	-23.2%	24.1µM*	?
COc1ccc(C(=O)c2ccc(C)cc2)c(OC)c1OC	.	106.8%	0.8%	-22.0%	-7.6%	-9.5%	.	.	.
Oc1ccc(O)c(Cc2nc3ccccc3[nH]2)c1	0.2%	-9.7%	-21.5%	89.1µM*	2.2%	-19.4%	21.5µM*	?	6.81µM*
CC1=C(C)CS(=O)N(S(=O)(=O)c2ccccc2)C1 (configuration not stated)	7.0%	?	?	39.8µM*	-8.6%	-11.1%	-13.2%	-5.4%	-17.3%
CCc1ccccc1NC(=O)C(=O)NCCc1sc(-c2cccc(C)c2)nc1C	-2.8%	13.7%	-4.6%	.	-17.6%	0.0%[60.1 µM]	.	.	.
CC1=C(SCc2ccccc2)C(=O)c2ccccc2C1=O	.	3.16µM*	?	?	31.6µM*	-10.9%	?	?	24.1µM*
COc1ccc(C2CCc3cc4c(cc3C2=NO)OCO4)cc1OC (configuration not stated)	.	.	.	2.4%	-10.2%	.	.	.	.
Cc1cccc(NC2SC(=O)N(c3ccccc3)C2=O)c1 (configuration not stated)	-6.3%	18.1%	-18.7%	-6.0%	-3.7%	-3.8%	.	.	.
Cc1cccc(N2CCN(C(=O)c3ccc4c(c3)N(Cc3cccc(Cl)c3)C(=O)c3ccccc3S4=O)CC2C)c1 (configuration not stated)	-26.9%	8.8%	15.3%	.	-20.0%	-12.4%[60.1 µM]	.	.	.
CCOc1ccc(/C=C/C(=O)Nc2sc3c(c2C(=O)OC)C(C(=O)OC)CC3)cc1 (configuration not stated)	35.2%	?	?	.	50.1µM*	-7.8%	-13.4%	-7.4%	?
CC1=NN(c2ccccc2)C(=O)C1C=Nc1ccccc1O (configuration not stated)	-0.7%	14.6%	-4.9%	-0.4%	-24.4%	6.6%	.	.	.
COc1cccc(C(c2c(C)[nH]n(-c3ccccc3)c2=O)c2c(C)[nH]n(-c3ccccc3)c2=O)c1OC	-26.4%	1.26µM*	-23.7%	?	-5.6%	-27.6%	-10.8%	-9.6%	-11.5%
O=C(CCNC(=O)C1CCN(S(=O)(=O)c2ccccc2)CC1)NCc1cccnc1	.	.	.	3.6%	-2.0%	.	.	.	.
COC(=O)c1c(NC(=O)CCCOc2cccc(C)c2)sc2c1C(C(=O)OC)CC2 (configuration not stated)	-0.3%	?	70.8µM*	.	-9.4%	-23.2%	-13.6%	-23.2%	?
Cc1ccccc1CSc1nnc2[nH]c(=O)cc(C)n12	0.2%	-4.7%	22.4%	.	7.5%	-5.2%[60.1 µM]	.	.	.
O=C(Cc1cccs1)Nc1nnc(SCC(=O)NC2CCCCC2)s1	?	?	1.5%	-17.5%	?	-30.9%	.	.	.
COc1ccccc1OCCSc1nc(-c2ccc(C(C)(C)C)cc2)nc2cc(=O)[nH]n12	12.0%	-18.5%	-26.5%	.	?	-5.5%	?	?	27.1µM*
COc1cc(/C=N/Nc2nnc3c(n2)[nH]c2ccccc23)ccc1O	?	39.8µM*	-10.9%	?	?	-5.9%	?	-13.6%	?
COc1ccc(NC(=O)c2ncn(-c3ccccc3)n2)cc1Cl	0.0%	11.1%	3.5%	.	-17.6%	7.0%	.	.	.
COc1ccc(-c2csc3nc(-c4ccc(C)cc4)oc(=O)c23)cc1OC	?	?	-3.8%	?	?	4.4%	12.1µM*	85.2%	1.92µM*
SMILES	POLB inh	POLI inh	FEN1 inhibitor	WRN helicase inh-1	Pol eta inh	POLK inh	WRN helicase inh-2	TO displacement	BLM helicase inh
Nc1c(S(=O)(=O)O)cc(NC(=O)c2ccccc2)c2c1C(=O)c1ccccc1C2=O	22.4µM*	?	?	28.2µM*	17.8µM*	-8.9%	12.1µM*	10.8µM*	19.2µM*
CN(C)c1ccc(CN2CCc3nc(N4CCN(c5ccccn5)CC4)ncc3C2)cc1	7.9%	12.4%	1.2%	.	-16.4%	-11.4%[60.1 µM]	.	.	.
COc1ccc(OC)c2nc3c(C(=O)NCCN(C)C)cccc3nc12	.	?	14.1µM*	12.6µM*	?	?	13.6µM*	10.8µM*	21.5µM*
CN(C)c1ccc(C=Cc2nccc3ccccc23)cc1	.	.	.	79.4µM*	.	.	?	220.6%	?
CC1=C(c2ccc(C)c(C)c2)S(=O)(=O)N=C1N1CCC(C(=O)NCc2ccc(C)o2)CC1	10.7%	0.1%	-3.9%	.	.	-9.6%	.	.	.
O=C(O)c1cccc(NC(=O)c2ccc(N3C(=O)c4ccc(C(=O)Nc5cccc(C(=O)O)c5)cc4C3=O)cc2)c1	2.7%	43.8%	3.2%	-19.9%[57.1 µM]	-20.8%	-13.5%	.	.	.
O=C(C[n+]1cccc(I)c1)c1ccc(F)cc1	.	8.7%	0.5%	.	.	3.2%	.	.	.
C/C=C(/C)C(=O)Nc1cccc(C2=NOC3(C2)C[C@@H](C(N)=O)N(C(=O)CC(c2ccccc2)c2ccccc2)C3)c1 (some centres not stated)	2.8%	?	2.2%	-0.7%	-29.6%	-6.9%	.	.	.
O=C1CCCC(O)=C1N=Nc1ccc2c(c1)OCO2	26.1%	16.6%	3.0%	-23.3%[57.1 µM]	-10.1%	-26.5%	.	.	.
